# AmpC inh no detg: blocks E. coli AmpC beta-lactamase in detergent-free assay | P00811 | AmpC nitrocefin hydrolysis, absorbance 480 nm, 0.0001% Triton | Potency, µM (doses to about 57.1 µM), for inactives: at the top dose activity change, negative = inhibition, usual class: inhibitors | 330,000 compounds, 0.52% hits | AID 485341;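 further: plate controls were no compound for no effect and no enzyme for full effect; nearly all actives have a fitted effect of over 20% in size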
# Target sequence (P00811 whole entry, looked up): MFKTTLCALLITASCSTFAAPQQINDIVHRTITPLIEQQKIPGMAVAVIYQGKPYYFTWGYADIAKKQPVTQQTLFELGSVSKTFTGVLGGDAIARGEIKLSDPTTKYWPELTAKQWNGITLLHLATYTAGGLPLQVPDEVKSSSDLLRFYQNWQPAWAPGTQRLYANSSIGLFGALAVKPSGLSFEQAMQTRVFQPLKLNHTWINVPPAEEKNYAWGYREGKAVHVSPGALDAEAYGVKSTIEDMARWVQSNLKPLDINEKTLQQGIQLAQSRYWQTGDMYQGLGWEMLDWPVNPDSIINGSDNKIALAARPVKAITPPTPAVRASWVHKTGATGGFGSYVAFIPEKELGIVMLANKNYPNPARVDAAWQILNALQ
#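 AmpC (5.3 nM in the dispensed reagent) in 20 mM phosphate pH 7.0 with 0.01% (detergent screen) or 0.0001% Triton X-100 was preincubated with compounds for 15 min at room temperature. Nitrocefin was then added from an 800 uM solution, and hydrolysis was followed at 480 nm.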
# FMDV antiviral: foot and mouth disease virus antiviral activity; Potency, µM (series often up to 57.9 µM), for the others: top-dose activity change, negative = inhibition, hits mostly inhibitors; 410,000 compounds, 1.2% hits; AID 1159524; FMDV antiviral cell-based qHTS; calls by dose curve; tested in HEK293T cells; further: read-out not given here; nearly all actives have a fitted effect of over 45% in size
# AmpC detergent: blocks E. coli AmpC beta-lactamase in detergent assay; P00811; AmpC hydrolysis of nitrocefin, absorbance 480 nm, 0.01% Triton; Potency, µM (doses to about 114 µM), inactives show at the highest dose activity change, negative = inhibition, usual class: inhibitors; 370,000 compounds, 0.041% hits; AID 485294;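 further: 0% = no-compound wells and -100% = no-enzyme wells; nearly all actives have a fitted effect of over 25% in size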
#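 20 mM phosphate pH 7.0 + 0.01% (detergent screen) or 0.0001% Triton X-100; 5.3 nM AmpC reagent; cpd preinc 15 min RT; nitrocefin (800 uM stock) to start; A480 q20 s × 4 min; Activity was normalised to no-enzyme and no-compound control wells.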
# AMA1-RON2 inh: AMA1-RON2 (P. falciparum) interaction inhibition | AlphaScreen AMA1-biotinylated RON2 peptide binding | Potency, µM (doses to about 58.2 µM), inactives show at the highest dose activity change, negative = inhibition, actives largely listed as inhibitors | 360,000 compounds, 0.2% hits | AID 720542;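 further: 0% = vehicle wells and -100% = peptide control; nearly all actives have a fitted effect of over 45% in size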
#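 AMA1 (3D7) with his tag at 25 nM final met compounds first, then biotinylated RON2 peptide at 25 nM; detection used donor plus acceptor beads, 10 µg/mL apiece, read by AlphaScreen after 30 min at room temperature.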
# Sm TGR block: inhibitors of Schistosoma mansoni thioredoxin glutathione reductase; 360,000 compounds, 3% hits; Potency, µM (doses to about 114 µM), inactives show at the highest dose activity change, negative = inhibition, hits mostly inhibitors; AID 485364; Q962Y6; purified TGR, DTNB reduction, TNB absorbance 405 nm; further: nearly all actives have a fitted effect of over 60% in size
#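 Kinetic colorimetric format: TGR-catalysed, NADPH-driven DTNB reduction monitored via TNB absorbance. Enzyme dispensed at 20 nM; compound exposure 15 min at room temperature before reaction start.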
# Starred values were filed as active, the others as inactive; u = inconclusive; x = not tested or not shown; [ ] = another dose, or the depositor's remark. The list is not random: actives were taken first. Their share in the collection is about 4.1%. Unless noted, the call rests on the fitted dose curve; in most records, active means well fitted curve in the direction sought with a large enough effect; inconclusive means small, poorly fitted or top-dose-only effect, or another doubt; inactive means no such curve, though single readings can be large; an effect the other way counts as inactive or inconclusive. Unless noted, on the % scale 0 is the no-effect control and ±100 the full control effect; potency means the concentration at half of the fitted maximal effect.
SMILES,AmpC inh no detg,FMDV antiviral,AmpC detergent,AMA1-RON2 inh,Sm TGR block
COc1cccc(CC2(CO)CCCN(Cc3ccc(CO)o3)C2)c1 (stereo not drawn),-11.2%,-9.7%,4.2%,-2.4%,-26.4%
CCC(CC)C(=O)Nc1ccc(S(=O)(=O)N2CCC(c3nc4ccccc4s3)CC2)cc1,x,-29.2%,27.8%,x,0.0%
COc1ccc(-c2csc3ncnc(N4CCN(Cc5ccccc5)CC4)c23)cc1,-7.2%,22.4µM*,-12.3%,-13.0%,-3.2%
CCCCCCN1CCN(c2ccc(Cl)cc2)CC1,-39.4%,-11.2%,u,35.5µM*,3.5%
Cc1ccc(-c2nc(S(=O)(=O)c3ccc(C)cc3)c(N3CCOCC3)o2)cc1,-6.8%,43.1%,2.3%,0.2%,3.55µM*
CCOC(=O)[C@]12Cc3c(cc(OC)c(OC)c3OC)[C@H]1N(C(C)C)C(=O)c1cc(OC)ccc12,x,14.1µM*,x,1.5%,x
CCN1CCN(C(c2ccccc2Cl)c2c(O)cc(C)n(CCOC)c2=O)CC1 (stereo not drawn),x,-18.8%,10.9%,x,3.55µM*
COC(=O)C1=C(c2ccc3ccccc3c2)C[C@@H]2CC[C@H]1N2C,-0.6%,18.2%,-4.9%,4.4%,-27.2%
O=C(/C=C\c1ccco1)c1ccc(NC(=O)c2ccco2)cc1,6.31µM*,10.4%,1.9%,-1.9%,3.98µM*
CCNC(=O)O/N=C1\CCCCC1c1ccc([N+](=O)[O-])cc1[N+](=O)[O-] (stereo not drawn),-25.3%,-15.5%,-5.4%,0.0%,12.6µM*
Cn1c(Br)nc2c1c(=O)n(CC(O)COc1ccccc1)c(=O)n2C (stereo not drawn),-5.2%,-20.4%,-10.7%,-2.2%,50.1µM*
CCCCN(CC)CCCNC(=O)c1c(C)oc2ncnc(N3CCOCC3)c12,x,-5.2%,1.3%,x,-1.6%
O=C(CCC(=O)N1CCN(c2ccc(O)cc2)CC1)c1cccs1,-8.8%,41.6%,4.5%,-4.0%,56.2µM*
CCN(CC)S(=O)(=O)c1ccc(C(=O)NCc2ccc3[nH]c4c(c3c2)CCCC4)cc1,25.1µM*,-16.0%,-13.4%,-13.3%,-15.7%
CCCS(=O)(=O)NCc1c(C)ncc2c1CCN(C(=O)/C=C/c1ccccc1)C2,x,-8.9%,x,x,x
CC(=O)N1c2ccc(S(=O)(=O)N3CCC(C(=O)Nc4cccc(Cl)c4C)CC3)cc2CC1C (stereo not drawn),x,u,-4.7%,x,0.4%
O=C(Nc1ccc(F)cc1)c1nc[nH]c1C(=O)O,-8.8%,8.8%,-9.0%,14.1µM*,-11.8%
CCOC(=O)c1cccc(NC(=O)C(CC(C)C)N2Cc3ccccc3C2=O)c1 (stereo not drawn),x,-0.7%,-1.4%,x,7.0%
CC(C)c1nnc(NC(=O)c2nc(S(=O)(=O)Cc3ccccc3F)ncc2Cl)s1,-30.6%,28.2µM*,-1.7%,141.2%,31.6µM*
O=C(O)CCc1ccc(-c2ccc(Cl)cc2)n1CCC(=O)O,-1.7%,x,-7.8%,5.2%,22.4µM*
CC(=O)c1ccc(NC(=S)NCc2cccnc2)cc1,-4.4%[2.29 µM],15.8%,6.0%,7.4%,39.8µM*
CN1C(=O)C(Cc2c[nH]c3ccccc23)NC1=S (stereo not drawn),x,18.8%,x,x,x
COc1ccc(-c2csc3ncnc(N4CCN(c5ccccc5)CC4)c23)cc1,-1.3%,17.8µM*,-13.6%,u,-36.2%
CCCCCc1c(-c2ccc(F)cc2)ncn1CCc1ccccc1OC,x,u,x,-22.3%,x
CCC(NC(=O)c1ccc2nc(Cc3ccc(OC)cc3)oc2c1)c1ccncc1 (stereo not drawn),97.6%,20µM*,-8.6%,13.1%,-7.6%
O=C(C1CCC(CNS(=O)(=O)c2ccc(Br)s2)CC1)N1CCN(c2ccccc2)CC1 (stereo not drawn),x,u,14.1%,x,2.5%
CN(C)c1ccc(C(=O)Nc2cccc(S(=O)(=O)N3CCCC3)c2)cc1,28.2µM*,25.2%,-15.3%,1.3%,-9.6%
Cc1cccc(NC(=O)CSc2nc3[nH]ncc3c(=O)n2-c2ccccc2)c1,8.91µM*,x,-12.9%,x,-1.2%
Cn1c2cc(B(O)O)sc2c2cnn(Cc3ccc(F)cc3F)c(=O)c21,3.55µM*,x,3.55µM*,x,-20.5%
O=C(CSc1n[nH]c(=O)n1C1CC1)Nc1ccccc1,-33.2%,-9.1%,u,-12.5%,3.3%

# High-throughput results: PubChem, National Center for Advancing Translational Sciences (NCATS)
